Laboratory results from ChEMBL document CHEMBL3988442, “University of Dundee, Small-Polar-MMV Screening Library” (2021).

Molecular target: AMP-activated protein kinase, AMPK (Homo sapiens) (UniProt P54646+O43741+P54619+Q9UGJ0+Q9Y478+Q13131+Q9UGI9)
Assay: AMP-dependent Kinase enzyme assay. An in vitro enzyme assay that detects ADP turnover that is directly proportional to AMPK activity. This uses naive AMPK that is activated during the assay with MK-8722
Assay type: functional
Parameters: scale not given: direction of the effect not stated beside the values
Conditions: 30 µM

| SMILES | Percent Effect |
| --- | --- |
| Cc1nn(C2CCCCC2)c2nc(C(C)(C)CN3CCOCC3)[nH]c12 | 12% |
| Cc1cc(C(=O)N2CC[C@@]3(O)CCN(S(C)(=O)=O)C[C@H]3C2)c(C)n1C | 3.49% |
| Cc1ccc(F)c2c1CCCN2CC(=O)NC1CCS(=O)(=O)C1 (centres undefined) | 3.51% |
| COc1ncc(NCc2cc(C#N)cs2)cc1C(N)=O | 6.61% |
| CN(C)C(=O)c1cncnc1-c1ccc(CNC(=O)C2CCCO2)cc1 (centres undefined) | -0.401% |
| N[C@H]1CN(S(=O)(=O)Cc2ccccc2)C[C@@H]1C1CC1 | -5.29% |
| CCC(C)C(=O)N(C)Cc1cc(F)ccc1N1CCC(OC)CC1 (centres undefined) | 8.71% |
| CC1CCN(c2ncc(-c3ccccc3F)c(-c3nccn3C)n2)CC1 | 15.2% |
| CN(C)c1ccc(C(=O)Nc2ccn(Cc3ccccn3)n2)cn1 | 18.9% |
| CC1COCCN1C(=O)Cc1cc(Cl)c2c(c1)OCCCO2 (centres undefined) | 7.18% |
| O=C(c1ccnc(CC2COc3ccccc3C2)c1)N1CCCC1 (centres undefined) | 7.97% |
| COC(=O)N1CCCCC1C(=O)N1CCN(c2cccnc2)CC1 (centres undefined) | -4.3% |
| CN(CCCOc1ccccc1Cl)C(=O)CN1C[C@@H]2CC[C@H](CC1=O)N2 | 10.1% |
| Cc1cc(C)c(C#N)c(N2CCC3(CCCN(CCO)C3=O)C2)n1 (centres undefined) | 8.35% |
| CNC(=O)C1CCN(c2ncnc3c2CCN(C(=O)C2CC2)C3)C1 (centres undefined) | 2.51% |
| NC(=O)c1cn[nH]c1NC(=O)c1ccc2c(c1)OCO2 | 5.07% |
| CCc1noc(C(C)N2CCCN(Cc3noc(C4CC4)n3)CC2)n1 (centres undefined) | 0.0834% |
| O=C(CN1CCC(c2nnc(C(F)(F)F)o2)CC1)NCc1ccccc1 | 0.729% |
| Cc1nnc(NC(=O)NCCN(C(=O)OC(C)(C)C)C2CC2)s1 | -6.8% |
